Among all 69,000 compounds or so, about 8,600 (12%) showed an effect of 50% or more. For the sample, strong results were picked, then their nearest neighbours and some compounds at random.
Tested on: Plasmodium berghei
Test: Screen against P. berghei liver stage (PbLuc), transformed with Luciferase, at 10uM
Format: functional, HepG2
Settings: tested at 10 uM

| SMILES | INHIBITION [%] |
| --- | --- |
| CCOC(C)c1noc(CN2CCN(c3nnc(C)s3)CC2)n1 (centres undefined) | 65.8 |
| CS(=O)(=O)NC[C@]12COC[C@H]1CN(CC1CCC1)C2 | 66.6 |
| Cc1cnc(CC2COCCN(C(=O)CN3CCOCC3)C2)cn1 (centres undefined) | 16.5 |
| Nc1nc2c(c(NCc3nccs3)n1)CCN(CC1CCCC1)CC2 | 76.6 |
| O=C(N1CCOCC1)[C@@]12CCO[C@@H]1CCN(Cc1ccncc1)C2 | 83.2 |
| O=C(c1ncccn1)N1C[C@@H]2COC[C@]2(COc2cccnc2)C1 | 46.6 |
| O=C(c1cccnc1)N(CCO)Cc1cc(Br)ccc1F | -5.1 |
| CNc1nc(CNC(=O)Nc2cccc(CC(F)(F)F)c2)cs1 | 7.5 |
| Cc1noc(C)c1CN1CC[C@H]2OCC[C@@H](C(=O)N3CCCO3)[C@@H]2C1 | 34.1 |
| O=C(c1cc[nH]n1)N1CCC(F)(F)C2(CCN(c3ccccn3)C2)C1 (centres undefined) | 37.8 |
| CN1CCS(=O)(=O)[C@@H]2CCN(C(=O)CC(C)(C)C)CC[C@@H]21 | 35.8 |
| CCOc1ncnc2c1CCN(S(=O)(=O)c1ccccc1)CC2 | 41.2 |
| Cc1[nH]nc2ncc(C(=O)N3CCN(CC(C)O)CC3)cc12 (centres undefined) | -0.96 |
| O=C(NC1CCN(CC2CCCC2)C1)N1CCC(OCC2CC2)CC1 (centres undefined) | 39.7 |
| c1cnn(C[C@@H]2C[C@@H]3CN(CC4CC4)CC[C@@H]3N2c2nccs2)c1 | 79.2 |
| Cc1cccc(COc2ccc(C(C)NS(N)(=O)=O)cc2)c1 (centres undefined) | 9.16 |
| Cc1nc(C)c(CC(=O)N2C[C@@H]3CC[C@H]2CN(c2cnccn2)C3)s1 | -102 |
| NC(=O)C1CCCN(C(=O)c2cccc(OCc3cscn3)c2)C1 (centres undefined) | 24.05 |
| Cc1ncccc1CNCC1CCN(CCO)CC1 | -64.9 |
| OC1(CN2CCCC2)COCCN(c2nnc(-c3ccccc3)s2)C1 (centres undefined) | 26.6 |

| SMILES | INHIBITION [%] |
| --- | --- |
| C[S+]([O-])c1ccc(CNc2ccc(F)cc2OC(F)F)cc1 (centres undefined) | 38.5 |
| COCCC(=O)N1CCC2(CC1)CN(S(C)(=O)=O)Cc1ccccc1O2 | -0.66 |
| NC(=O)Cn1ccc(O)c(Cc2ccc(Cl)cc2Cl)c1=O | 71.9 |
| O=C(C1CCC1)N1CCN(c2snc3ccccc23)CC1 | 32.8 |
| CC(C)c1nsc(N2CCCOCC2)n1 | 61.6 |
| CC(C)c1nn(C)c(N(C)C)c1CNCCC(=O)N(C)C | 3.19 |
| Cc1nc(CN2CCCC(Cn3cncn3)C2)nc2ccccc12 (centres undefined) | 29.95 |
| CS(=O)(=O)CCC(=O)Nc1cc(F)ccc1OCC1CCCO1 (centres undefined) | -14 |
| CC(C)(C)n1cc(C(=O)N2CCN(Cc3cccnc3)CC2)cn1 | -39.67 |
| CCc1n[nH]c(C2CN(CCS(C)(=O)=O)CCO2)n1 (centres undefined) | 25.6 |
| CCOCC1CN(C(=O)c2cccn2C)Cc2cnn(CC3CC3)c21 (centres undefined) | 19 |
| CCOc1cc(CN2CCCC2)ccc1Oc1cccc(C#N)n1 | 47.6 |
| O=c1cccnn1CC1CN(c2ncc(F)cn2)Cc2nccn2C1 (centres undefined) | -3.33 |
| COCCNC(=O)Nc1ccc(F)c(C(N)=O)c1 | 39.8 |
| O=c1cc(N2CCCCC2)cnn1CC(O)C(F)(F)F (centres undefined) | -29.1 |
| CC(=O)N1CCN(C(=O)c2[nH]nnc2Nc2ccccc2F)CC1 | -1.45 |
| COc1cc(C)ccc1S(=O)(=O)N1CC[C@](C)(O)[C@H](C)C1 | 25.5 |
| COCCC(=O)Nc1ccnn1-c1ccccc1 | 67.1 |
| Cc1nccc([C@H]2C[C@@H]3CCN(C(=O)c4c(C)noc4C)C[C@H]3O2)n1 | -3.88 |

Reference: ChEMBL document CHEMBL4513216, “Probing the Open Global Health Chemical Diversity Library for Multistage-Active Starting Points for Next-Generation Antimalarials” (ACS Infect Dis, 2020)
